In PubChem BioAssay AID2599 (Sanford-Burnham Center for Chemical Genomics, 2010):
Hit rate of the full screen: of about 330,000 compounds, about 5,800 (1.8%) were called active. Shown is part of a subset that was picked to be rich in actives. Values without a mark were called inactive.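 The calls were made as follows: active = inhibition above about 50% at the single tested dose (limit read from the data); inactive = the rest.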

Target: Sentrin-specific protease 6 (Homo sapiens) (UniProt Q9GZR1)
Test: inhibition of human SENP6 catalytic domain – biochemical, luminescence, uHTS, primary screen (AID 2599);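 also: plate controls were DMSO wells with enzyme for no effect and DMSO wells lacking enzyme for full effect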
Conditions: Recombinant SENP6 catalytic domain, aminoluciferin luminescence; at 10 µM; active compounds read high

Sequence of Sentrin-specific protease 6 (Homo sapiens) (Q9GZR1 628-1112 limits assumed): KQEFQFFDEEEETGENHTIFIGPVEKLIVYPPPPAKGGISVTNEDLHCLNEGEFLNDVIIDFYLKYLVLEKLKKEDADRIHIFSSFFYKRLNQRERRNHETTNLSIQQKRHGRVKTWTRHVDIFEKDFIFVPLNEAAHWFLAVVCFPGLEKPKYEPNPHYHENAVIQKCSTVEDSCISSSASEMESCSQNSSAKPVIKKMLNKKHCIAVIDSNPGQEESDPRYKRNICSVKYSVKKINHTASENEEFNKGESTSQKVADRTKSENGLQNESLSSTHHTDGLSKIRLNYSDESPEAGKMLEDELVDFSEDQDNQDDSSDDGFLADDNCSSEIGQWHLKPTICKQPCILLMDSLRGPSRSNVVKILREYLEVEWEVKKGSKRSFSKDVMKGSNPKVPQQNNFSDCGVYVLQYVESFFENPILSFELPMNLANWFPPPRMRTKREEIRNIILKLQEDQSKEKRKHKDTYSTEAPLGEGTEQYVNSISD

| Compound | inhibition |
| --- | --- |
| CCc1ccc(NC(=O)CN2C(=O)CSC2=O)cc1 | 3.31% |
| COc1ccc(NC(=O)C2COc3ccccc3O2)cc1 (centres undefined) | 2.57% |
| COc1ccc(/C=N/OCC(=O)N(Cc2ccccc2)c2ccccc2C(=O)O)cc1 | -17.2% |
| O=C(Nc1ccc(F)cc1)c1cc2c(s1)CCCC2 | 89% (active) |
| CC1(C)C=C2[C@H]3CC[C@@H]4[C@@]5(C)CCC(=O)C(C)(C)[C@@H]5CC[C@@]4(C)[C@]3(C)CC[C@@]2(C(=O)O)CC1 | 12.4% |
| O=c1[nH]n(-c2ccc([N+](=O)[O-])cc2)c(=O)c2ccccc12 | -18.2% |
| CCC(C)CN1CCC(CO)(Cc2ccccc2Cl)CC1 (centres undefined) | 8.24% |
| COc1ccc(OC)c(C(c2nnnn2C(C)(C)C)N2CCc3ccccc3C2)c1 (centres undefined) | -3.29% |
| O=c1c(-c2cccc(Cl)c2)c[nH]n1-c1ccccc1 | 50.4% (active) |
| Cc1cccc(C(=O)OCC(=O)Nc2ccc(F)cc2)c1 | -14% |
| Cc1cccc(NC(=O)CSc2nnc(CCCCCNC(=O)OC(C)(C)C)o2)c1C | 12.1% |
| CCC1C(=O)c2ccccc2N(C)C1=O (centres undefined) | -9.28% |
| COc1cccc(C(=O)Nc2nnc(S(=O)(=O)N3CCCCC3)s2)c1 | 0.355% |
| COc1ccc(C(=O)Nc2ccc(F)cc2F)cc1 | 76.1% (active) |
| O=S(=O)(c1ccc(Br)c2ccccc12)N1CCOCC1 | -3.67% |
| O=C(Nc1cccc(C(=O)N2CCCC2)c1)c1ccccc1 | -14.4% |
| N/C(=N\OC(=O)CC1CCCCC1)c1ccccc1 | 40.3% |
| N#Cc1ccccc1NC(=O)c1ccc2c(c1)OCO2 | -12.5% |
| O=C(CCCN1C(=O)c2ccccc2C1=O)Oc1ccc(Cl)cc1 | 1.14% |
| Cc1sc2ncn(CC(=O)NCCCC(=O)NCc3ccc(F)cc3)c(=O)c2c1C | -35.1% |
| COc1ccccc1/C=N/Nc1nc(C)c(C(C)=O)s1 | -28% |
| Cc1c(Cl)cccc1NC(=O)CC1SC(=NCC2CCCO2)NC1=O (centres undefined) | -0.542% |
| c1ccc(-n2nc3ccccc3n2)cc1 | -28.4% |
| O=C(O)CC(Cn1cnnn1)c1ccccc1 (centres undefined) | -0.459% |
| Cc1coc(C)c1C(=O)CC1(O)C(=O)N(C)c2ccc(Cl)cc21 (centres undefined) | 0.041% |

| Compound | inhibition |
| --- | --- |
| CCn1nccc1C(=O)Nc1ccc(Cl)c(Cl)c1 | 76.6% (active) |
| CC(=O)Nc1ccc(OCCC[n+]2cccc(C(=O)[O-])c2)cc1 | -17.4% |
| CC1(C)Cc2c(sc3nc4n(c(=N)c23)CCCCC4)CO1 | -4.65% |
| COc1ccc(C)cc1S(=O)(=O)Nc1cccc(Cl)c1Cl | -4.81% |
| Cc1nonc1NC(=O)c1oc2ccccc2c1C | 2.56% |
| Cc1cc(=O)[nH]c(N/N=C/c2ccc3c(c2)OCCO3)n1 | -9.26% |
| N#Cc1cc([N+](=O)[O-])ccc1NCC1CCCO1 (centres undefined) | -15.1% |
| COc1ccc(OCC(=O)NN2Cc3ccccc3C2=N)cc1 | -3.36% |
| Cc1nonc1C(=O)N/N=C/c1ccc(O)cc1 | 98.9% (active) |
| O=C(c1ccc(NS(=O)(=O)c2ccc3[nH]c(=O)[nH]c3c2)cc1)N1CCCCC1 | -7.59% |
| O=C(Nc1ccccc1F)c1ccc2c(c1)OCO2 | 71.4% (active) |
| CC(=O)c1ccc(NC(=O)c2ccc3c(Cl)c4c(nc3c2)CCCC4)cc1 | -20.3% |
| CCOc1ncccc1C(=O)Nc1ccc(S(=O)(=O)Nc2nc(C)cc(C)n2)cc1 | -19.1% |
| Nc1nc(NCC(=O)O)nc(N2CCCCCC2)c1[N+](=O)[O-] | 11.1% |
| CCCc1nc(N2CCN(C)CC2)c2sc(=S)n(-c3ccccc3)c2n1 | 8.07% |
| COc1ccc(C(=O)Nc2ccc(C3(C#N)CCCC3)cc2)cc1OC | 96.3% (active) |
| Cc1ccc(-n2cc3ccc([N+](=O)[O-])cc3n2)cc1 | 86.9% (active) |
| COc1ccc(OC)c2sc(NC(=O)C3COc4ccccc4O3)nc12 (centres undefined) | -3.77% |
| O=C(NC1CCCCC1)c1cc(C2CC2)on1 | -14.8% |
| C/C(=N\NC(=O)c1ccoc1C)c1ccccc1O | 56.4% (active) |
| CC(C)C(NS(=O)(=O)c1cccs1)C(=O)Nc1nc(C(C)(C)C)cs1 (centres undefined) | -11.7% |
| Cc1cccc(Nc2ccccc2C(=O)NCc2ccco2)c1C | 2.61% |
| Cc1cccc(Nc2nc(-c3ccccc3)cs2)n1 | 93.1% (active) |
| Cn1ncc2c(NNC(=O)Cc3cccc4ccccc34)ncnc21 | -8.95% |
